# m5-HT2A agonist – mouse HTR2A agonism via beta-arrestin recruitment. CHO-K1 mHTR2A beta-arrestin complementation, luminescence; percent of 30 µM serotonin response. P35363. activation, % at 7.6 µM. 360,000 tested, 0.66% active;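 active = activation above a run cutoff, the mean activation of all tested compounds plus 3 SD, cut at about 14% in these data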;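 note: 0% = plate median of compound wells and 100% = 30 µM serotonin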
# HTR5A ag – activates human HTR5A in OPRM1-OPRD1 agonist counter-screen. P47898. HTR5A agonist assay, luminescence, cell-based. activation, % at 9.3 µM. 340,000 tested, 0.61% active; in the data active = activation mostly above about 9.5%, no sharp cut-off; inactive = mostly below about 7.6%;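 note: 0% = cells with vehicle only and 100% = reference agonist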
# Target sequence (P47898 whole entry, looked up): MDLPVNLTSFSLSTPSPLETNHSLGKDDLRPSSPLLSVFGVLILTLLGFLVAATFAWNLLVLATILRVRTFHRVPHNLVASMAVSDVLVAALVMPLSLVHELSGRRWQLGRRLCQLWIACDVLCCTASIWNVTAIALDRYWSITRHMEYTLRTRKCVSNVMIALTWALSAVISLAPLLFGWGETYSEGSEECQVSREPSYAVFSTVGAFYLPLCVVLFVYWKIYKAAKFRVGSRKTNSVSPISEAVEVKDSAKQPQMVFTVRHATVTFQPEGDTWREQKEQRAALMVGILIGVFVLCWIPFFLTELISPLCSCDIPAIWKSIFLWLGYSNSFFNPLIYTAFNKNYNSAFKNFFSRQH
# HTR5A inv ctr – counter-screen for OPRM1-OPRD1 inverse agonists: human HTR5A inverse agonism; P47898; HTR5A cell line, luminescence; inhibition, % at 9.3 µM; 340,000 tested, 0.083% active; AID 504634; in the data active = inhibition mostly above about 23%, no sharp cut-off; inactive = mostly below about 18%;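 note: 0% = cells with DMSO and 100% = no-cell wells with DMSO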
# MOR-DOR inv ag – inverse agonist of human OPRM1-OPRD1 heterodimerization | P35372+P41143 | cell-based MOR-DOR heterodimer luminescence, inverse agonism | inhibition, % at 9.3 µM | 340,000 tested, 0.21% active; in the data active = inhibition above about 22%, passing the limit was not always enough;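 note: 0% = cells with DMSO and 100% = wells without cells with DMSO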
# OPRM1-OPRD1 ag – agonists of human mu-delta opioid receptor heterodimerization; P35372+P41143; cells, OPRM1-OPRD1 heterodimerization, luminescence; activation, % at 9.3 µM; 340,000 tested, 0.3% active; AID 504326; in the data active = activation above about 18%;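 note: 0% = vehicle-treated cells and 100% = reference agonist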
# OPRM1 ag – counter-screen for mouse HTR2A agonists: human mu opioid receptor agonists; U2OS OPRM1 beta-arrestin PathHunter, luminescence; DMSO 0%, DAMGO 9.3 µM 100%; activation, % at 9.3 µM; 2,300 tested, 5.3% active; shares compounds with m5-HT2A agonist; AID 624380;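 active = mean activation above the mean of DMSO-only wells plus 3 SD, cut at about 0.5% in these data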
# m5-HT2A ag conf – confirmation of mouse HTR2A serotonin receptor agonists. shares compounds with m5-HT2A agonist. CHO-K1 PathHunter beta-arrestin recruitment, luminescence; DMSO 0%, 30 µM serotonin 100%. activation, % at 7.6 µM. 2,300 tested, 19% active. AID 624381;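 active = mean activation across triplicates above the hit threshold derived in the original primary screen, cut at about 15% in these data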
# Starred values were filed as active, the others as inactive; · = no result given. Compounds with a hit are over-represented: about 1.6% of the library has one in this group of screens.
SMILES,m5-HT2A agonist,HTR5A ag,HTR5A inv ctr,MOR-DOR inv ag,OPRM1-OPRD1 ag,OPRM1 ag,m5-HT2A ag conf
COC(=O)[C@@]1(Cc2ccc(F)cc2)[C@H]2c3cc(C(=O)N(C)C)n(CCc4c[nH]c5ccc(O)cc45)c3C[C@H]2CN1C(=O)c1ccccc1,26*,·,·,·,·,0,11
Cc1ccc(-c2cc(C(F)(F)F)nn2-c2ccc(S(N)(=O)=O)cc2)cc1,20*,7,-17,-76,14,1.1*,25*
Nc1nc(CN2CCN(c3ccccn3)CC2)nc(Nc2ccc(Cl)cc2)n1,15*,6,9,-3,0,0,73*
COc1ccccc1N1CCN(C(=O)CSc2ncccc2-c2nc3ccccc3[nH]2)CC1,-2,-2,-12,-6,1,·,·
CNc1cccnc1C=NNC(N)=S,15*,2,-9,-1,0,-1,-3
Cc1ccc(Cn2cccc2C2=NC(C)CO2)cc1 (stereo not drawn),14*,0,3,-1,0,0,-6
CCOc1ccc(-n2c(=S)sc3c(=O)[nH]c(SCC(=O)C(C)(C)C)nc32)cc1,17*,0,0,16,-3,-1,0
CCOC(=O)c1cccnc1SCC(=O)NC(C)CC (stereo not drawn),1,4,-4,-12,2,·,·
COc1cc(NC(=O)C2(C)CCCN2C)cc(OC)c1OC (stereo not drawn),-1,·,·,·,·,·,·
COc1ccc(NC(=O)C2(C)CCN2C(=O)c2ccc(C(C)(C)C)cc2)cc1OC (stereo not drawn),14,·,·,·,·,·,·
CC1CC1C(=O)N(C)CC(=O)Nc1cccc(F)c1 (stereo not drawn),-8,-4,10,5,-1,·,·
Cc1sc(-c2ccccn2)nc1OC(=O)c1ccc(F)cc1F,15*,6,-15,-1,0,-1,8
COc1ccccc1OCC(=O)Nc1cc2c(cc1C(=O)O)OCCCO2,6,2,-14,5,-1,·,·
COc1cc(Cl)c(S(=O)(=O)N2CC(C)OC(C)C2)cc1Cl (stereo not drawn),-2,-2,4,2,0,·,·
O=C1C=C(OCCF)CC(c2ccccc2C(F)(F)F)O1 (stereo not drawn),3,·,·,·,·,·,·
CNC(=O)C[C@@H]1C(=O)N(CCc2ccccc2)CC1(C)C,9,·,·,·,·,·,·
FC(F)(F)c1cnc(NNC(=S)Nc2ccccc2)c(Cl)c1,-17,·,·,·,·,·,·
Clc1ccc(/C=N/NC2=Nc3cccc4cccc2c34)cc1,15*,11,-30,-50,8,0,2
O=C(CCS(=O)(=O)c1ccc(Cl)cc1)OCC(=O)N1CCCCC1,16*,12,-33,1,0,-1,-2
OC(c1cc(C(F)(F)F)nc2c(C(F)(F)F)cccc12)C1CCCCN1 (stereo not drawn),31*,7,-25,-59,11,1.3*,14
CCc1nc2ccc(C(=O)N3CCN(C(=O)c4ccco4)CC3)cn2c1N(CC)Cc1cccc(Br)c1,-1,·,·,·,·,·,·
Nc1ncnc2c1ncn2[C@@H]1O[C@H](C(=O)N2CCC[C@@H]2C(=O)OCc2ccccc2)[C@@H](O)[C@H]1O,15*,·,·,·,·,0,-1
O=C(Nc1ccccc1C(F)(F)F)c1cnccn1,19*,1,18,8,-2,-1,2
Cc1c(C(=O)OCC(=O)c2c(N)n(CC(C)C)c(=O)n(C)c2=O)oc2ccccc12,18*,0,-8,4,-1,0,-1
c1ccc2c(c1)[nH]c1c(N3CCSCC3)ncnc12,15*,1,-4,-14,2,0,-2
SMILES,m5-HT2A agonist,HTR5A ag,HTR5A inv ctr,MOR-DOR inv ag,OPRM1-OPRD1 ag,OPRM1 ag,m5-HT2A ag conf
CCCN1CCN(C(=S)Nc2ccc(S(N)(=O)=O)cc2)CC1,16*,1,-20,9,-2,-1,-1
CC(CN1CCCCC1)C(=O)NNC(=O)C12CC3CC(CC(C3)C1)C2 (stereo not drawn),16*,-2,4,12,-3,0,-3
CC(=O)N1CCN(c2ccnc3cc(Cl)ccc23)CC1,5,-4,-1,7,-1,·,·
O=C(Nc1ccc(F)cc1)Nc1ccc2ccccc2n1,3,4,-12,-19,4,·,·
O=C1NC[C@H](CCCCN2C[C@H](Cc3ccc(O)cc3)N(CC3CCCCC3)C(=O)C2=O)N(CC2CCCCC2)C1=O,-8,·,·,·,·,·,·
CCOC(=O)C1CCN(C(=O)Nc2ccccc2Cl)CC1,15*,2,-15,13,-2,-1,-1
COc1cc(/C=C2\C(=N)N3N=C(S(C)(=O)=O)SC3=NC2=O)ccc1OCCOc1ccc(C)cc1,16*,0,-1,17,-4,-1,-2
CCOC(=O)c1ccc(NC(=O)Cn2nnc(-c3ccccc3)n2)cc1,21*,-3,1,-49,9,0,2
Cc1nc2c([nH]1)C1(CCN(Cc3ccccc3)CC1)C(C#N)=C(N)O2,33*,-1,2,9,-2,0,0
COc1ccc(NC(=O)CSc2nc(N)c3cc4c(nc3n2)CCCC4)c(OC)c1,0,0,0,9,-2,·,·
COC1=C/C(=C/c2c(O)c(C#N)c3ccccn23)C=CC1=O,20*,-4,-20,7,-1,-1,-7
Cc1cc(-c2nnn(CCCOC(C)(C)C)c2C)ccc1-c1cn(CCCOC(C)(C)C)nn1,0,·,·,·,·,·,·
CC(C)NC(=O)C1(C)CSCC(=O)N1CCCn1ccnc1 (stereo not drawn),7,·,·,·,·,·,·
CC(C)(C)OC(=O)NCc1ccc(CNC(=O)c2[nH]cnc2C(=O)N[C@@H](Cc2ccccc2)C(=O)OCc2ccccc2)cc1,7,9,-8,-32,6,·,·
CCOC(=O)CNC(=S)N(CCCN1CCCC1)Cc1cccs1,29*,0,2,9,-1,-1,10
O=C(COC(=O)C1CC(O)CN1S(=O)(=O)c1ccc(Cl)cc1)c1ccccc1 (stereo not drawn),-2,6,-22,14,-3,·,·
N#CCC(=N)N1CCN(c2cccc(Cl)c2)CC1,15*,6,-13,-1,0,-1,5
O=C(c1ccc2c(c1)OCCO2)C1CCN(C(=O)Nc2ccc(F)cc2)CC1,4,-4,-10,-9,1,·,·
Cc1ccc(SCn2nnc3ccccc3c2=O)c(C)c1,25*,0,-1,-6,1,0,0
Cc1csc(-c2nc3ccccc3n2C(C)c2nc3ccccc3[nH]2)c1 (stereo not drawn),2,·,·,·,·,·,·
Cc1cccc(NC(=O)c2ncn3c2C(=O)N[C@H](C)C3)c1,2,·,·,·,·,·,·
Cc1cc(Cl)ccc1NC(=O)CN(C)C1=NS(=O)(=O)c2ccccc21,15*,-4,10,1,0,0,1
